Sampled rows, rich in hits. Any-hit rate of the full collection: about 6.9%.
HCV NS3h FP: blocks HCV NS3 helicase binding to DNA. NS3h Cy5-dT15 DNA binding, fluorescence polarization. inhibition, % at 100 µM. actives 1.6% (n = 16,000). AID 687043;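 active means inhibition above the average over every tested compound plus 3 SD, cut at about 40% in these data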
Cy5 interf NS3h: enhances or quenches Cy5 fluorescence in NS3h assay; Cy5-dT15 DNA with NS3h, fluorescence interference; actives lie on both sides; signal over control mean, under 1 quenches; fluorescence interference ratio at 100 µM; actives 6% (n = 16,000); AID 720488;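 active means compound fluorescence over control fluorescence at most 0.8, a quencher, or at least a set upper limit, an enhancer; inactive means ratio between 0.8 and the set upper limit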
Active calls of the source: *.

SMILES | HCV NS3h FP | Cy5 interf NS3h
CCOc1ccc(/C=N\N=C2\C(=O)Nc3ccccc32)cc1 | -10 | 0.96
C/C(Cn1nnc([N+](=O)[O-])n1)=N/NC(=O)c1ccc(O)cc1 | 1 | 1
Cc1ccc(N2C(=O)CC(NCc3ccc(Cl)cc3Cl)C2=O)cc1 (stereo not given) | -1 | 1.1
O=C1C=CC(=O)N1c1ccccc1SC(F)(F)F | 45* | 0.79*
O=C(O)c1cnn2c1NC(c1ccc(Br)cc1)CC2C(F)(F)F (stereo not given) | -12 | 0.79*
O=[N+]([O-])c1cccc2c1NC(c1ccccc1F)C1CC=CC21 (stereo not given) | 7 | 0.96
COCCOC(=O)c1c(C)oc2ccc(OCc3cccc(Cl)c3)cc12 | 9 | 0.79*
CCC(=O)c1ccc(N2CCN(C(=O)c3c(F)c(F)cc(C)c3Cl)CC2)c(F)c1 | -2 | 1
Cc1ccc(S(=O)(=O)N2CCC(O)CC2C)cc1 (stereo not given) | 20 | 0.74*
O=C(c1cc(F)c(F)cc1Cl)N1CCN(c2ccc([N+](=O)[O-])c3ncccc23)CC1 | 12 | 1
O=C(COc1ccc2ccc(=O)oc2c1)c1ccc(Cl)cc1 | 8 | 1.2
O=[N+]([O-])c1cccc(-c2nc(-c3ccc(Cl)cc3)no2)c1 | -9 | 0.98
CCOC(=O)/C(=C/C=C/N(C1CCCCC1)C1CCCCC1)C(C)=O | 17 | 0.98
O=C(NC(=S)Nc1cccc(NC(=O)c2ccccc2Cl)c1)c1ccco1 | 44* | 0.87
N#Cc1c(-c2cc(Br)cs2)c2c(=O)[nH]c(=O)[nH]c2[nH]c1=O | 4 | 1.2*
O=C1c2ccccc2C(=O)C1(Nc1ccc(F)cc1)c1ccccc1 | 17 | 0.98
Cc1ccc(-c2nnc(NC(=O)Nc3ccc(Cl)c(Cl)c3)s2)cc1 | 16 | 1.1
O=C(NCCCN1CCOCC1)c1nn2c(c1Br)NC(c1cccs1)CC2C(F)(F)F (stereo not given) | 12 | 0.71*
CC(C)Oc1ccccc1C1Nc2ccccc2NC2=C1C(=O)CC(c1ccccc1)C2 (stereo not given) | 13 | 1
CC(C)(C)NC(=O)c1nn2c(c1Br)NC(c1cccs1)CC2C(F)(F)F (stereo not given) | -6 | 0.82
O=C(O)c1ccccc1N1C(=O)c2ccc(Oc3ccc([N+](=O)[O-])cc3)cc2C1=O | 14 | 1.2
CCOc1ccc(/C=C2\C(=O)NC(=O)N(c3cccc(Br)c3)C2=O)cc1Cl | 13 | 1.2*
CC(=O)N1CCN(c2ccc(NC(=O)c3sc4ccccc4c3Cl)cc2)CC1 | 2 | 1
O=[N+]([O-])c1ccccc1CSc1nnnn1-c1ccccc1 | 16 | 0.93
Cc1ccc(S(=O)(=O)N(CC(C)C)CC(C)C)cc1 | 5 | 0.94
SMILES | HCV NS3h FP | Cy5 interf NS3h
COc1ccc(OC)c(-c2nc(-c3ccccc3)c(-c3cccs3)[nH]2)c1 | 10 | 0.92
CCOc1cccc(-c2nc3cc(C)ccc3o2)c1 | 0 | 1.1
Cc1nc(-c2ccccc2)c2c(=O)cc[nH]c2n1 | -1 | 1
COc1ccc(NC(=O)c2c(NC(=O)C(Cl)(Cl)Cl)sc3c2CCC3)cc1 | 27 | 0.6*
O=C(O)/C=C/C(=O)Nc1ccc(S(=O)(=O)N2CCCCCC2)cc1 | 10 | 0.78*
COc1ccc(C(=O)N/C(=C\c2ccc(-c3cccc([N+](=O)[O-])c3)o2)C(=O)NCCCN2CCOCC2)cc1 | 11 | 0.77*
Cc1cc(C)cc(NC(=O)C(=O)NCC(C)C)c1 | 33 | 0.96
CC(C)CC(=O)NC(NC(=S)Nc1cccc(Cl)c1)C(Cl)(Cl)Cl (stereo not given) | 3 | 1
O=C(NCC1CCCO1)c1cc2nc(-c3ccccc3)cc(-c3ccccc3)n2n1 (stereo not given) | 16 | 0.62*
COCCCNC(=O)CN(c1cccc([N+](=O)[O-])c1)S(=O)(=O)c1ccccc1 | 14 | 0.73*
CC(=O)CCc1c(C)[nH]c2c(C)cccc2c1=O | -7 | 1.1
O=C1NC(=O)N(c2ccc(I)cc2)C(=O)/C1=C\C=C\c1ccco1 | 21 | 0.77*
COc1cc(NC(=O)c2ccc([N+](=O)[O-])cc2)ccc1NC(=O)c1ccco1 | 1 | 0.94
Cc1ccc(C)c(NC(=O)c2ccc(-c3cccc(Cl)c3C)o2)c1 | 7 | 0.99
CN1C(=O)C(=Cc2ccc(O)c([N+](=O)[O-])c2)C(=O)N(C)C1=O | 11 | 1.1
C=CCNC(=O)CN(c1cc(OC)ccc1OC)S(C)(=O)=O | -4 | 1.1
CN1CCN(C(=O)c2cnn3c2NC(c2ccc(Br)cc2)CC3C(F)(F)F)CC1 (stereo not given) | 2 | 1
O=C(Nc1nccs1)c1cccc(NC(=O)c2cccs2)c1 | 32 | 0.71*
CCc1ccc(NC(=O)CSc2nnc(-c3ccco3)n2-c2ccccc2)cc1 | -4 | 0.8*
CC1CCCN(C(=O)c2ccccc2)C1 (stereo not given) | 6 | 0.79*
O=P(CO)(c1ccccc1)c1ccccc1 | 1 | 0.97
COc1ccc(C(=O)NCc2ccccc2C)cc1OC | 1 | 1.1
O=P(O)(O)CP(=O)(c1ccccc1)c1ccccc1 | 7 | 0.76*
O=S(=O)(Oc1cccc2ccccc12)c1cc(Cl)ccc1Cl | 12 | 1
CCOc1ccc(-c2cc(C)n3nc(C(=O)Nc4cc(OC)c(Cl)cc4OC)cc3n2)cc1 | -9 | 1.1
SMILES | HCV NS3h FP | Cy5 interf NS3h
Cc1ccc(CNC(=O)CN(c2cccc(Cl)c2)S(=O)(=O)c2ccccc2)cc1 | 19 | 1
COc1ccc(C)cc1NC(=O)c1ccc(Cl)c(Cl)c1 | 1 | 1
Cc1c(C(=O)NCCCC(=O)O)c(-c2ccccc2)nn1-c1ccccc1 | -1 | 1
O=C(Nc1cccc(O)c1)/C(=C/c1cccc([N+](=O)[O-])c1)NC(=O)c1ccccc1 | 10 | 0.89
O=C(c1ccccc1F)N1CCN(c2ccc([N+](=O)[O-])c(NCc3ccccc3)c2)CC1 | 11 | 1
O=C(Nc1ccc(Cc2ccc(NC(=O)Nc3ccccc3O)cc2)cc1)Nc1ccccc1O | -24 | 0.88
Cc1ccc(N=C2NC(=O)/C(=C\c3cccc(Br)c3)S2)cc1C | 0 | 0.79*
O=C(Nc1ccccc1C(=O)O)c1cccc(NC(=O)C(c2ccccc2)c2ccccc2)c1 | 8 | 1
CCOc1cc(OCC)cc(C(=O)Nc2cc(C(=O)OC)cc(C(=O)OC)c2)c1 | 9 | 1
COc1cc([N+](=O)[O-])ccc1-c1ccc(/C=C2\C(=O)NC(=S)N(c3ccc(Cl)cc3)C2=O)o1 | 17 | 1
C=CCN1C(=O)NC(=O)C(=Cc2ccc(C(C)C)cc2)C1=O | 6 | 0.99
O=C(O)CCC(C(=O)O)N1C(=O)/C(=C\C(Cl)=C/c2ccc([N+](=O)[O-])cc2)SC1=S (stereo not given) | 12 | 0.63*
COc1ccc(/C=C(\C#N)c2nn(-c3ccccc3)c(N)c2C#N)cc1[N+](=O)[O-] | -30 | 0.79*
COC(=O)COc1ccc(/C=C2/C(=O)N(c3ccccc3)N=C2C)cc1 | 10 | 1.1
CCc1cc2c(s1)SC(c1ccc([N+](=O)[O-])cc1)NC2=O (stereo not given) | 16 | 0.92
O=C(Nc1ccccc1)Nc1nnc(SCc2ccccc2F)s1 | -4 | 1.2*
O=c1/c(=C/c2cc(Br)ccc2OCc2ccccc2F)sc2nc3ccccc3n12 | 3 | 1
COc1ccccc1CNC(=O)C(=O)Nc1ccccc1C | 3 | 1.1
CCOC(=O)C1CCCN(C2CC(=O)N(c3ccc(C)cc3)C2=O)C1 (stereo not given) | 7 | 1.2*
C=CCc1cccc2cc(C(=O)NCCc3ccccc3)c(=O)oc12 | 18 | 0.91
C(=N/n1cnnc1)/c1cc2ccccc2[nH]1 | 23 | 0.74*
O=C(Oc1ccc2c(=O)c(Oc3ccccc3Br)coc2c1)c1ccco1 | 2 | 1
CCOC(=O)c1c(-c2ccc(OC)cc2)csc1NC(=O)c1cccc([N+](=O)[O-])c1 | 12 | 0.75*
C=CCOC(=O)C1=C(C)N(CC)C(=O)NC1c1ccc(Br)cc1 (stereo not given) | 14 | 0.96
CC(=O)c1ccc(Oc2ccc([N+](=O)[O-])cc2)cc1 | 10 | 0.64*
COc1ccc(OCC(=O)Nc2cccc(C(C)=O)c2)cc1 | 5 | 1.1

Compound activity (PubChem BioAssay)
